Data reported in PubChem BioAssay.
Active and inactive are the calls of the source.

Assays:
Albumin (Bos taurus) = Albumin (Bos taurus) (UniProt P02769); test: compounds binding labelled BSA control protein – biochemical, small-molecule microarray, Alexa647 label, 635/667 nm fluorescence, artefact control for SMM control protein annotation, profiling panel (AID 1118); details: BSA-A647 binding, fluorescence 635 nm, higher = more signal;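 note: score merges 667 nm emission intensity and signal-to-noise per printed compound spot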
Sequence of Albumin (Bos taurus) (P02769 whole entry, looked up): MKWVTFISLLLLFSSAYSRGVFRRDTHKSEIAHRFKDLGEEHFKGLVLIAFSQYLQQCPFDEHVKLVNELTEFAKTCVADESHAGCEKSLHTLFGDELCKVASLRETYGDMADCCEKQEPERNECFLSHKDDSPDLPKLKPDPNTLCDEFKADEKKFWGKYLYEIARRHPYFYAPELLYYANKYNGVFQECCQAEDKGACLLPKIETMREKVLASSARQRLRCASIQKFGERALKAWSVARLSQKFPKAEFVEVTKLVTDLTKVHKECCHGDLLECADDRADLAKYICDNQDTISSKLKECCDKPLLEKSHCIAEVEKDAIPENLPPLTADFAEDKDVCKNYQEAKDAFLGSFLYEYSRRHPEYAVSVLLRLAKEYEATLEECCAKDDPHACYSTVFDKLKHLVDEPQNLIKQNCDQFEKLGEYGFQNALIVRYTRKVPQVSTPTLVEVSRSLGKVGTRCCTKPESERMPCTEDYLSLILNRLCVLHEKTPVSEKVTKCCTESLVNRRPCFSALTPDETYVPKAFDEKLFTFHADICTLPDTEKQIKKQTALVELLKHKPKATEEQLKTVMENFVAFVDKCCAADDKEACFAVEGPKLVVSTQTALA

[1] = probe aXIP binding to arrayed compounds – biochemical, NeuroSMM set, 635/667 nm fluorescence, primary screen (AID 1119); details: small-molecule microarray, higher = more signal, called active from +8 up or from −8 down;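 note: probe is the protein aXip251-270 applied at 1 µg/mL to compound-printed slides; binding of probe to printed compounds measured as 667 nm fluorescence plus signal to noise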
[2] = probe aNOTCH3 binding on compound microarray – biochemical, small-molecule microarray, 635/667 nm fluorescence, primary screen (AID 1120); details: higher = more signal;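 note: probe is a biotin-tagged antibody raised against NOTCH3 rather than NOTCH3 protein; score merges spot fluorescence near 667 nm with spot signal to noise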
[3] = probe aNOTCH2 binding on compound microarray – biochemical, small-molecule microarray, 635/667 nm fluorescence, primary screen (AID 1121); details: higher = more signal;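 note: score merges feature fluorescence read at 667 nm with its signal to noise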
[4] = target: Carbonic anhydrase 2 (Homo sapiens) (UniProt P00918); test: compounds binding carbonic anhydrase 2 – biochemical, small-molecule microarray, Alexa647-labelled CAII, profiling panel (AID 1122); details: CAII-A647 binding fluorescence, higher = more signal
[5] = COS7 lysate on small-molecule microarray, probe aHis, 635 nm (AID 1123); details: COS7 cell lysate, fluorescence, higher = more signal;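 note: z-score combines 667nm fluorescence intensity with signal-to-noise per printed compound spot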
[6] = probe aLAP1 signal on lysate-treated microarray – cell lysate, small-molecule microarray, COS7 lysate, primary screen (AID 1124); details: probe aLAP1, fluorescence, higher = more signal;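 note: lysate comes from COS7 cells expressing LAP1 and is applied at 0.3 µg/mL; score merges spot fluorescence near 667 nm with signal-to-noise over triplicate slides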
Sam68 (KHDRBS1) = test: compounds binding KHDRBS1 protein – biochemical, small-molecule microarray, 635 nm fluorescence, primary screen (AID 1125); details: higher = more signal;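 note: score merges 667 nm channel intensity with signal to noise over triplicate slides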
[7] = test system: Chordin-like protein 2 (CHRDL2); test: compounds binding chordin-like 2 – biochemical, small-molecule microarray, 635 nm fluorescence, primary screen (AID 1126); details: fluorescence 635 nm, higher = more signal;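 note: printed compound slides probed with Chrdl2 protein at 4 µg/mL for 1 h at 4 C; score merges 667 nm emission intensity with signal to noise over three replicate slides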
[8] = target: Concanavalin-A (Canavalia ensiformis) (UniProt P02866); test: compounds binding concanavalin A lectin – biochemical, small-molecule microarray, Alexa647 label, 635 nm, artefact control for SMM control protein annotation, primary screen (AID 1127); details: ConA-A647 binding fluorescence, higher = more signal;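 note: z combines 667 nm emission intensity with signal-to-noise across three replicate slides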
Sequence of Concanavalin-A (Canavalia ensiformis) (P02866 whole entry, looked up): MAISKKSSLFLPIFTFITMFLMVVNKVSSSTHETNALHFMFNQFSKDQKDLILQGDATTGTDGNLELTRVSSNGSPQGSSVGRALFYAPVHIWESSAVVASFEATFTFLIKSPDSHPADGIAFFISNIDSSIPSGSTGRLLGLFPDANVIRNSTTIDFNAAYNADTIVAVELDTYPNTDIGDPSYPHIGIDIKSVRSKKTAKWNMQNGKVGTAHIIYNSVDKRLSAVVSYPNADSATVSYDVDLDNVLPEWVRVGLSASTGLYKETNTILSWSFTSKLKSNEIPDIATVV

Row | SMILES | composite z-score (Albumin (Bos taurus)) | composite Z-score [1] | composite z-score [2] | composite z-score [3] | composite z-score [4] | composite z-score [5] | composite z-score [6] | composite z-score (Sam68 (KHDRBS1)) | composite z-score [7] | composite z-score [8]
1 | CC(C)C(O)C1C=CC2C(=O)N(C)C(=O)C2N1N(c1ccccc1)c1ccccc1 (stereo not given) | 0.736 | 0.491 (inactive) | -0.047 | -0.0482 | 0.697 | 0.986 | -0.37 | -0.797 | -1.17 | -0.847
2 | O=C(O)[C@H](Cc1ccccc1)n1cc(-c2ccccn2)nn1 | 0.672 | -0.341 (inactive) | -0.0311 | -0.1 | 0.285 | 0.383 | 0.132 | 0.614 | 0.129 | 0.862
3 | O=C1NC(=O)C2C1C=CC(C(O)c1c(F)cccc1Cl)N2Nc1ccccn1 (stereo not given) | 0.179 | -0.527 (inactive) | -0.0009 | 0.0203 | 0.805 | -0.42 | 1 | 0.0076 | 0.676 | -0.453
4 | CC1CC/C=C\[C@H]2OC34C=CCN(C(C)C)C(=O)[C@H]3N(CCCCCO)C(=O)[C@@H]4C2C(=O)O1 (stereo not given in full) | -1.51 | -0.362 (inactive) | -0.289 | -0.153 | 0.939 | -0.384 | 0.839 | -0.925 | -1.69 | -0.486
5 | O=C1O[C@@H](c2ccccc2)[C@@H](c2ccccc2)N2[C@@H](c3ccccc3OCCO)[C@]3(C(=O)Nc4ccccc43)[C@@H](C(=O)NC[C@H](O)c3ccccc3)[C@H]12 | 0.641 | -0.0662 (inactive) | -0.213 | -0.14 | 0.586 | 1.32 | 0.487 | 0.9 | -1.15 | 0.196
6 | COc1c(C)cc(-c2cc3c(c(-c4ccccc4)n2)[Si](C(C)C)(C(C)C)OC3)cc1C | 0.247 | 0.478 (inactive) | -0.116 | -0.21 | -0.185 | -0.591 | -0.154 | -0.5 | 0.652 | 0.134
7 | CC(C)C(=C=CC[C@H](O)c1ccc(OCCO)cc1)C[C@H](O)c1cc(Cl)cc(Cl)c1O | 0.584 | 0.32 (inactive) | 0.232 | -0.0533 | 0.542 | 0.644 | 0.147 | 1.26 | 0.243 | 1.07
8 | C=CCOC(=O)[C@H]1[C@@H]2C(=O)O[C@@H](c3ccccc3)[C@@H](c3ccccc3)N2[C@@H](c2ccc(OCCOC(=O)[C@H]3C[C@H]4C(=O)N[C@@H](Cc5ccccc5)C(=O)N4[C@H]3c3ccc(O)cc3)cc2)[C@]12C(=O)Nc1ccc(I)cc12 | -0.175 | 0.341 (inactive) | 0.189 | -0.11 | 0.28 | 1.78 | 0.428 | 1.3 | 1.23 | 1.14
9 | COc1ccccc1CN1C(=O)c2ccccc2[C@](Cc2ccccc2I)(C(=O)NC(C)C)[C@@H]1c1ccc(CO)cc1 | 0.894 | 0.338 (inactive) | 0.101 | -0.123 | 0.131 | 2.39 | 0.226 | 1.3 | 0.286 | 1.16
10 | COC(=O)[C@@]1(Cc2ccccc2)[C@H]2c3cc(C(=O)N4CCCC4)n(C[C@H](O)CO)c3C[C@H]2CN1C(=O)c1ccccc1 | 0.659 | -0.164 (inactive) | 0.152 | 0.0837 | 0.907 | 1.79 | 0.288 | 0.18 | -1.34 | -0.311
11 | C=CCNC(=O)[C@H]1[C@@H]2C(=O)O[C@@H](c3ccccc3)[C@@H](c3ccccc3)N2[C@@H](c2ccccc2OCCO)[C@]12C(=O)N(C(=O)OCCOC)c1ccc(C#CC3=CCCCC3)cc12 | -0.286 | -0.0127 (inactive) | 0.345 | 0.148 | 0.55 | 1.33 | 1.01 | 1.3 | 0.51 | 0.942
12 | CCOc1cc(C(O)C2C=CC3C(=O)N(C4CCCCC4)C(=O)C3N2Nc2ccc(OC)cc2)ccc1O (stereo not given) | 0.786 | 0.764 (inactive) | 0.208 | 0.0791 | 0.441 | 2.61 | 0.717 | 1.28 | -0.0164 | 1.12
13 | O=C1O[C@@H](c2ccccc2)[C@@H](c2ccccc2)N2[C@@H](c3ccc(O)cc3)[C@]3(C(=O)Nc4ccc(C#CC5=CCCCC5)cc43)[C@@H](C(=O)N3CCN(c4ncccn4)CC3)[C@H]12 | 0.475 | 0.131 (inactive) | -0.0328 | -0.111 | 0.573 | 1.72 | 0.299 | 1.29 | 0.363 | 1.11
14 | COC(=O)[C@@]1(Cc2ccc(OC)cc2)[C@H]2c3cc(C(=O)N(C)C)n(Cc4nc5ccccc5[nH]4)c3C[C@H]2CN1C(=O)c1ccccc1 | 0.997 | -0.119 (inactive) | 0.515 | -0.112 | 0.781 | 2.27 | -0.0637 | 1.32 | -0.54 | 1.19
15 | C=CCC(OC(C)=O)[C@@H]1[C@@H](N(Cc2cc3ccccc3o2)C(=O)Cc2ccc(F)cc2)c2cc(OCCCO)ccc2N1C(=O)c1ccc2ccccc2n1 (stereo not given in full) | 0.124 | -0.16 (inactive) | -0.136 | -0.104 | -0.183 | 0.178 | 0.104 | -0.847 | 0.344 | -0.0002
16 | CC(C)(C)OC(=O)CC[C@]1(C(=O)O)N=C(c2ccc(OCCCO)cc2)O[C@H]1c1ccccc1CN=[N+]=[N-] | 0.472 | -0.209 (inactive) | 0.0165 | 0.0264 | 0.917 | 0.811 | 0.383 | 0.0075 | -0.237 | -0.192
17 | COC(=O)[C@@]1(Cc2ccc(OC)cc2)[C@H]2c3cc(C(=O)N(C)C)n(CCc4c[nH]c5ccc(O)cc45)c3C[C@H]2CN1C(=O)c1ccccc1 | 0.932 | 0.258 (inactive) | 0.403 | 0.357 | 0.745 | 2.88 | 1.27 | 1.34 | 0.121 | 1.17
18 | CC(C)N1C(=O)[C@@]2(c3ccc([N+](=O)[O-])cc3)CC(=O)N(C3CCCCC3)[C@@H]2c2ccc(CO)cc21 | -0.545 | 0.633 (inactive) | -0.215 | -0.12 | 0.222 | -0.0857 | 0.398 | 0.123 | 0.208 | 0.684
19 | CC(C)C(O)C1C=CC2C(=O)N(C)C(=O)C2N1Nc1ccccc1 (stereo not given) | 1.04 | 0.469 (inactive) | 0.585 | 0.45 | 0.812 | 1.86 | 1.01 | 1.12 | 0.164 | 0.871
20 | COc1cc2c(cc1OC)CN(C(=O)[C@@H]1[C@H]3C(=O)O[C@H](c4ccccc4)[C@H](c4ccccc4)N3[C@H](c3ccccc3OCCO)[C@@]13C(=O)Nc1ccc(C#CC4(O)CCCCCC4)cc13)CC2 | 0.319 | 0.428 (inactive) | 0.0316 | -0.0859 | 0.527 | 1.48 | 0.829 | 1.3 | 0.334 | 1.13
21 | [N-]=[N+]=NCc1ccccc1C[C@@]1(C(N)=O)N=C(c2ccc(OCCCO)cc2)O[C@@H]1c1ccccc1CN=[N+]=[N-] | 0.757 | 1.22 (inactive) | 0.105 | -0.0386 | 0.549 | 1.5 | 0.383 | 1.29 | -0.464 | 0.792
